{"source": "the supplement of paper PMC9117331", "details_in_all_cases": "0.5 µM; time after treatment 48 h; PC9 signalome", "key": {"PC9 [1]": {"tested_on": "PC9", "assay": "AKT reporter activity score (signed KS statistic vs DMSO) (signed KS statistic (-1 to 1)); higher = stronger activation of the pathway reporter relative to DMSO"}, "PC9 [2]": {"tested_on": "PC9", "assay": "RAR reporter activity score (signed KS statistic vs DMSO) (signed KS statistic (-1 to 1)); higher = stronger activation of the pathway reporter relative to DMSO"}, "PC9 [3]": {"tested_on": "PC9", "assay": "PKC reporter activity score (signed KS statistic vs DMSO) (signed KS statistic (-1 to 1)); higher = stronger activation of the pathway reporter relative to DMSO"}, "PC9 [4]": {"tested_on": "PC9", "assay": "PKA reporter activity score (signed KS statistic vs DMSO) (signed KS statistic (-1 to 1)); higher = stronger activation of the pathway reporter relative to DMSO"}, "PC9 [5]": {"tested_on": "PC9", "assay": "p38 reporter activity score (signed KS statistic vs DMSO) (signed KS statistic (-1 to 1)); higher = stronger activation of the pathway reporter relative to DMSO"}, "PC9 [6]": {"tested_on": "PC9", "assay": "HIF reporter activity score (signed KS statistic vs DMSO) (signed KS statistic (-1 to 1)); higher = stronger activation of the pathway reporter relative to DMSO"}, "PC9 [7]": {"tested_on": "PC9", "assay": "ERK reporter activity score (signed KS statistic vs DMSO) (signed KS statistic (-1 to 1)); higher = stronger activation of the pathway reporter relative to DMSO"}, "PC9 [8]": {"tested_on": "PC9", "assay": "JNK reporter activity score (signed KS statistic vs DMSO) (signed KS statistic (-1 to 1)); higher = stronger activation of the pathway reporter relative to DMSO"}, "PC9 [9]": {"tested_on": "PC9", "assay": "WNT reporter activity score (signed KS statistic vs DMSO) (signed KS statistic (-1 to 1)); higher = stronger activation of the pathway reporter relative to DMSO"}, "PC9 [10]": {"tested_on": "PC9", "assay": "NFkB reporter activity score (signed KS statistic vs DMSO) (signed KS statistic (-1 to 1)); higher = stronger activation of the pathway reporter relative to DMSO"}, "PC9 [11]": {"tested_on": "PC9", "assay": "YAP/TAZ reporter activity score (signed KS statistic vs DMSO) (signed KS statistic (-1 to 1)); higher = stronger activation of the pathway reporter relative to DMSO"}}, "data": [{"compound": "COc1ccc(-c2ccc3c(N4CCOCC4)nc(N4C[C@@H](C)O[C@@H](C)C4)nc3n2)cc1CO", "values": [{"measurement": "AKT reporter activity score", "setting": "PC9 [1]", "result": -0.124}, {"measurement": "RAR reporter activity score", "setting": "PC9 [2]", "result": -0.302}, {"measurement": "PKC reporter activity score", "setting": "PC9 [3]", "result": -0.0717}, {"measurement": "PKA reporter activity score", "setting": "PC9 [4]", "result": -0.114}, {"measurement": "p38 reporter activity score", "setting": "PC9 [5]", "result": -0.0964}, {"measurement": "HIF reporter activity score", "setting": "PC9 [6]", "result": -0.246}, {"measurement": "ERK reporter activity score", "setting": "PC9 [7]", "result": 0.079}, {"measurement": "JNK reporter activity score", "setting": "PC9 [8]", "result": 0.0459}, {"measurement": "WNT reporter activity score", "setting": "PC9 [9]", "result": 0.0519}, {"measurement": "NFkB reporter activity score", "setting": "PC9 [10]", "result": 0.0599}, {"measurement": "YAP/TAZ reporter activity score", "setting": "PC9 [11]", "result": -0.085}]}, {"compound": "Cc1cc(C(=O)NOCCO)c(Nc2ccc(I)cc2F)n(C)c1=O", "values": [{"measurement": "AKT reporter activity score", "setting": "PC9 [1]", "result": -0.0809}, {"measurement": "RAR reporter activity score", "setting": "PC9 [2]", "result": 0.337}, {"measurement": "PKC reporter activity score", "setting": "PC9 [3]", "result": 0.0992}, {"measurement": "PKA reporter activity score", "setting": "PC9 [4]", "result": -0.257}, {"measurement": "p38 reporter activity score", "setting": "PC9 [5]", "result": 0.108}, {"measurement": "HIF reporter activity score", "setting": "PC9 [6]", "result": 0.0532}, {"measurement": "ERK reporter activity score", "setting": "PC9 [7]", "result": -0.629}, {"measurement": "JNK reporter activity score", "setting": "PC9 [8]", "result": 0.22}, {"measurement": "WNT reporter activity score", "setting": "PC9 [9]", "result": 0.0922}, {"measurement": "NFkB reporter activity score", "setting": "PC9 [10]", "result": 0.224}, {"measurement": "YAP/TAZ reporter activity score", "setting": "PC9 [11]", "result": 0.448}]}, {"compound": "C#CCC(Cc1cnc2nc(N)nc(N)c2n1)c1ccc(C(=O)N[C@@H](CCC(=O)O)C(=O)O)cc1", "note": "(some centres undefined) [Pralatrexate(Folotyn)]", "values": [{"measurement": "AKT reporter activity score", "setting": "PC9 [1]", "result": -0.334}, {"measurement": "RAR reporter activity score", "setting": "PC9 [2]", "result": 0.231}, {"measurement": "PKC reporter activity score", "setting": "PC9 [3]", "result": 0.0797}, {"measurement": "PKA reporter activity score", "setting": "PC9 [4]", "result": -0.237}, {"measurement": "p38 reporter activity score", "setting": "PC9 [5]", "result": -0.0729}, {"measurement": "HIF reporter activity score", "setting": "PC9 [6]", "result": 0.149}, {"measurement": "ERK reporter activity score", "setting": "PC9 [7]", "result": -0.257}, {"measurement": "JNK reporter activity score", "setting": "PC9 [8]", "result": 0.0731}, {"measurement": "WNT reporter activity score", "setting": "PC9 [9]", "result": 0.0527}, {"measurement": "NFkB reporter activity score", "setting": "PC9 [10]", "result": 0.0639}, {"measurement": "YAP/TAZ reporter activity score", "setting": "PC9 [11]", "result": 0.223}]}, {"compound": "CC(C)NC[C@@H](C(=O)N1CCN(c2ncnc3c2[C@H](C)C[C@H]3O)CC1)c1ccc(Cl)cc1", "note": "[Ipatasertib (GDC-0068)]", "values": [{"measurement": "AKT reporter activity score", "setting": "PC9 [1]", "result": -0.688}, {"measurement": "RAR reporter activity score", "setting": "PC9 [2]", "result": -0.297}, {"measurement": "PKC reporter activity score", "setting": "PC9 [3]", "result": -0.0598}, {"measurement": "PKA reporter activity score", "setting": "PC9 [4]", "result": 0.241}, {"measurement": "p38 reporter activity score", "setting": "PC9 [5]", "result": -0.0739}, {"measurement": "HIF reporter activity score", "setting": "PC9 [6]", "result": -0.228}, {"measurement": "ERK reporter activity score", "setting": "PC9 [7]", "result": 0.0863}, {"measurement": "JNK reporter activity score", "setting": "PC9 [8]", "result": -0.0989}, {"measurement": "WNT reporter activity score", "setting": "PC9 [9]", "result": 0.0644}, {"measurement": "NFkB reporter activity score", "setting": "PC9 [10]", "result": 0.0919}, {"measurement": "YAP/TAZ reporter activity score", "setting": "PC9 [11]", "result": -0.0823}]}, {"compound": "Cc1c(NC(=O)OC[C@@H]2COCCN2)cn2ncnc(Nc3ccc4c(cnn4Cc4cccc(F)c4)c3)c12", "values": [{"measurement": "AKT reporter activity score", "setting": "PC9 [1]", "result": -0.228}, {"measurement": "RAR reporter activity score", "setting": "PC9 [2]", "result": 0.182}, {"measurement": "PKC reporter activity score", "setting": "PC9 [3]", "result": 0.0831}, {"measurement": "PKA reporter activity score", "setting": "PC9 [4]", "result": 0.0553}, {"measurement": "p38 reporter activity score", "setting": "PC9 [5]", "result": -0.0763}, {"measurement": "HIF reporter activity score", "setting": "PC9 [6]", "result": -0.136}, {"measurement": "ERK reporter activity score", "setting": "PC9 [7]", "result": -0.29}, {"measurement": "JNK reporter activity score", "setting": "PC9 [8]", "result": -0.0881}, {"measurement": "WNT reporter activity score", "setting": "PC9 [9]", "result": 0.0831}, {"measurement": "NFkB reporter activity score", "setting": "PC9 [10]", "result": 0.0753}, {"measurement": "YAP/TAZ reporter activity score", "setting": "PC9 [11]", "result": 0.0967}]}, {"compound": "COc1cc2ncnc(Nc3ccc(F)c(Cl)c3)c2cc1OCCCN1CCOCC1", "note": "[Gefitinib (Iressa)]", "values": [{"measurement": "AKT reporter activity score", "setting": "PC9 [1]", "result": -0.363}, {"measurement": "RAR reporter activity score", "setting": "PC9 [2]", "result": 0.5}, {"measurement": "PKC reporter activity score", "setting": "PC9 [3]", "result": 0.0998}, {"measurement": "PKA reporter activity score", "setting": "PC9 [4]", "result": -0.3}, {"measurement": "p38 reporter activity score", "setting": "PC9 [5]", "result": -0.282}, {"measurement": "HIF reporter activity score", "setting": "PC9 [6]", "result": 0.136}, {"measurement": "ERK reporter activity score", "setting": "PC9 [7]", "result": -0.664}, {"measurement": "JNK reporter activity score", "setting": "PC9 [8]", "result": 0.166}, {"measurement": "WNT reporter activity score", "setting": "PC9 [9]", "result": 0.25}, {"measurement": "NFkB reporter activity score", "setting": "PC9 [10]", "result": 0.184}, {"measurement": "YAP/TAZ reporter activity score", "setting": "PC9 [11]", "result": 0.4}]}, {"compound": "O=C(NOC[C@H](O)CO)c1ccc(F)c(F)c1Nc1ccc(I)cc1F", "values": [{"measurement": "AKT reporter activity score", "setting": "PC9 [1]", "result": 0.136}, {"measurement": "RAR reporter activity score", "setting": "PC9 [2]", "result": 0.142}, {"measurement": "PKC reporter activity score", "setting": "PC9 [3]", "result": 0.094}, {"measurement": "PKA reporter activity score", "setting": "PC9 [4]", "result": -0.18}, {"measurement": "p38 reporter activity score", "setting": "PC9 [5]", "result": -0.265}, {"measurement": "HIF reporter activity score", "setting": "PC9 [6]", "result": -0.129}, {"measurement": "ERK reporter activity score", "setting": "PC9 [7]", "result": -0.452}, {"measurement": "JNK reporter activity score", "setting": "PC9 [8]", "result": 0.303}, {"measurement": "WNT reporter activity score", "setting": "PC9 [9]", "result": 0.0484}, {"measurement": "NFkB reporter activity score", "setting": "PC9 [10]", "result": 0.228}, {"measurement": "YAP/TAZ reporter activity score", "setting": "PC9 [11]", "result": 0.42}]}, {"compound": "Cc1ccc([N+](=O)[O-])cc1S(=O)(=O)N(C)/N=C/c1cnc2ccc(Br)cn12", "values": [{"measurement": "AKT reporter activity score", "setting": "PC9 [1]", "result": -0.252}, {"measurement": "RAR reporter activity score", "setting": "PC9 [2]", "result": 0.101}, {"measurement": "PKC reporter activity score", "setting": "PC9 [3]", "result": 0.105}, {"measurement": "PKA reporter activity score", "setting": "PC9 [4]", "result": -0.347}, {"measurement": "p38 reporter activity score", "setting": "PC9 [5]", "result": -0.118}, {"measurement": "HIF reporter activity score", "setting": "PC9 [6]", "result": 0.178}, {"measurement": "ERK reporter activity score", "setting": "PC9 [7]", "result": -0.147}, {"measurement": "JNK reporter activity score", "setting": "PC9 [8]", "result": 0.157}, {"measurement": "WNT reporter activity score", "setting": "PC9 [9]", "result": 0.207}, {"measurement": "NFkB reporter activity score", "setting": "PC9 [10]", "result": 0.0772}, {"measurement": "YAP/TAZ reporter activity score", "setting": "PC9 [11]", "result": 0.169}]}, {"compound": "COc1ncc(-c2ccc3nccc(-c4ccnnc4)c3c2)cc1NS(=O)(=O)c1ccc(F)cc1F", "values": [{"measurement": "AKT reporter activity score", "setting": "PC9 [1]", "result": -0.778}, {"measurement": "RAR reporter activity score", "setting": "PC9 [2]", "result": 0.43}, {"measurement": "PKC reporter activity score", "setting": "PC9 [3]", "result": 0.0478}, {"measurement": "PKA reporter activity score", "setting": "PC9 [4]", "result": -0.254}, {"measurement": "p38 reporter activity score", "setting": "PC9 [5]", "result": -0.499}, {"measurement": "HIF reporter activity score", "setting": "PC9 [6]", "result": 0.0783}, {"measurement": "ERK reporter activity score", "setting": "PC9 [7]", "result": -0.33}, {"measurement": "JNK reporter activity score", "setting": "PC9 [8]", "result": -0.305}, {"measurement": "WNT reporter activity score", "setting": "PC9 [9]", "result": 0.123}, {"measurement": "NFkB reporter activity score", "setting": "PC9 [10]", "result": 0.192}, {"measurement": "YAP/TAZ reporter activity score", "setting": "PC9 [11]", "result": 0.18}]}]}
